PubChem BioAssay AID1053175 (ICCB-Longwood Screening Facility, Harvard Medical School, 2014)
“And” between values parts separate entries of the source, which are not always exact repeats. Equal values may be shown once. The campaign covered roughly 330,000 compounds. About 700 (0.21%) were called active.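 The calls were made as follows: active = OD600 absorbance below the run mean of sample wells minus 3.6 SD, in any replicate (cut at about 0.56 in these data); inactive = the rest.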 What follows is part of a selection rich in actives, with near analogues and random picks from the rest. Some compounds were tested as several samples or in several runs, with calls that do not always agree.

Test: E. coli growth inhibition, primary screen, OD600 (AID 1053175)
Details: Escherichia coli growth, OD600, 23 h; stronger effect = lower value

Compound	OD600 absorbance
O=C(C=Cc1ccccc1)NCCSCc1ccccc1Cl	0.63 (inactive)
Cc1c(CN2CCC(CO)(CCOc3ccccc3)CC2)[nH]c2ccc(Cl)cc12	0.527 (active)
CCCC(CNC(CNC)C(C)O)NCCc1ccc(OC)cc1 (stereo unspecified)	0.679 (inactive)
O=C(C=Cc1cccs1)N1CCC2(CC1)Oc1ccc(F)cc1C(=O)C21CC(c2ccccc2)=NO1 (stereo unspecified)	0.718 (inactive)
Nc1nnnn1N=Cc1ccc(O)cc1	0.733 (inactive)
Cc1nc2ccccn2c1C(=O)NN=Cc1ccc2c(c1)OCO2	0.657 (inactive)
CCc1noc(C)c1C(=O)NNC(=O)c1ccc(F)cc1	0.692 (inactive)
NC(CCCN1CCCCC1)=NO	0.705 (inactive)
COc1ccc(C)cc1NC(=O)CCC(=O)Nc1nnc(C(F)(F)F)s1	0.73 (inactive)
Cc1cccc(C)c1NC(=S)N(Cc1cccnc1)Cc1ccccc1Cl	0.706 (inactive)
CCn1cc(C(=O)NCCC(=O)NCCO)c(=O)c2cc3c(cc21)OCO3	0.65 (inactive)
CCCOc1ccc(CNC(=S)NN=Cc2ccc([N+](=O)[O-])cc2)cc1	0.66 (inactive)
CCNC(=S)N1CCN(C(=O)c2ccco2)CC1	0.73 (inactive)
OCC1(CCOc2ccccc2)CCN(Cc2cn[nH]c2-c2ccccc2)CC1	0.675 (inactive)
S=c1[nH]nc(-c2ccncc2)n1N=Cc1ccccc1	0.705 (inactive)
CC1CN(C(C)CO)C(=O)c2cc(NC(=O)Cn3cnnn3)ccc2OC1CN(C)Cc1ccc(Cl)c(Cl)c1 (stereo unspecified)	0.734 (inactive)
C#CCOc1ccc(C=NNC(=O)c2cccnc2)cc1OCC	0.679 (inactive)
[N-]=[N+]=NCC(Cc1ccccc1)N1CCN(Cc2ccccc2)CCC1=O (stereo unspecified)	0.705 (inactive)
Fc1ccc(N2CCN(Cc3cnc(Oc4ccc(Br)cc4)s3)CC2)cc1	0.726 (inactive)
COc1ccc(/C=C(\NC(=O)c2ccccc2)C(=O)NN=Cc2cccnc2)cc1	0.669 (inactive)
O=C(O)c1csc(NN=Cc2ccc(Br)cc2)n1	0.677 (inactive)
COc1ccc(S(=O)(=O)ON=C2CCCc3ccccc32)cc1	0.751 (inactive)
C#CCNC(=O)C1=CC(c2coc3ccccc3c2=O)CC(OCc2ccc(CO)cc2)O1 (stereo unspecified)	0.691 (inactive) and 0.72 (inactive)

Compound	OD600 absorbance
Cc1[nH]c2ccccc2c1C=NNC(=S)NC(C)C	0.649 (inactive)
CCCCn1c(C=NNc2nc3ccccc3[nH]2)nc2ccccc21	0.684 (inactive)
CCN1C(Nc2ccccc2)=NCC1CC(C)C (stereo unspecified)	0.698 (inactive)
CC(=O)Oc1ccc(C(C)=NN2CCN(Cc3ccc(Cl)cc3)CC2)cc1	0.707 (inactive)
Cc1ccccc1C(=O)ON=C1CCS(=O)(=O)c2sccc21	0.706 (inactive)
O=C(NN=Cc1ccoc1)c1ccc([N+](=O)[O-])cc1	0.694 (inactive)
COc1cc(C=NNC(=O)c2ccncc2)ccc1OC(=O)c1cccc(Br)c1	0.605 (inactive)
CC(=O)c1c(C)n([O-])c2ccccc2[n+]1=O	0.186 (active)
COC(=O)c1cc(C(=O)NC(C)C2CC3CCC2C3)cc([N+](=O)[O-])c1 (stereo unspecified)	0.52 (active)
Cc1cccc(C(=O)OCC(=O)NC(C)C2CC3CCC2C3)c1O (stereo unspecified)	0.676 (inactive)
CN1CCN(CCC(=O)NN=Cc2cc([N+](=O)[O-])ccc2O)CC1	0.633 (inactive)
O=C(NNC(=O)C1CCCC1)c1ccc(F)cc1	0.706 (inactive)
COC(=O)c1cccc(C23CC4(C2)C(CN(CC2CCCCC2)C4c2ccccc2)C3c2ccccc2)c1 (stereo unspecified)	0.699 (inactive)
COc1cccc(C=NNC(=O)CSc2cccc3cccnc23)c1	0.635 (inactive)
CC(=NNC(=O)CCc1ccc(S(=O)(=O)N2CCOCC2)cc1)c1ccc(OC(F)F)cc1	0.715 (inactive)
CC=C(C)C(=O)NCCN1C2=NCC(C)N2CC1Cc1ccc(O)cc1 (stereo unspecified)	0.694 (inactive)
Cc1ccc(C2=[N+]([O-])C3(CCCCCC3=NNC(N)=S)N(O)C2(C)C)o1 (stereo unspecified)	0.771 (inactive)
COc1ccccc1NC(=S)N1CCN(c2ccc(F)cc2)CC1	0.68 (inactive)
Cc1cc(C)nc(NN=Cc2ccccc2OCc2ccccc2)n1	0.638 (inactive)
COc1ccc(C2C=CCN(S(=O)(=O)C=Cc3ccccc3)C(Cc3ccccc3)C(=O)N2Cc2ccc(F)cc2)cc1 (stereo unspecified)	0.733 (inactive)
O=C(O)C1=CC(c2ccc(Br)cc2)CC(OCc2ccc(CO)cc2)O1 (stereo unspecified)	0.678 (inactive) and 0.676 (inactive)
CCOc1ccccc1C(=O)NN=Cc1coc2ccc(Cl)cc2c1=O	0.656 (inactive)
ON=Cc1cccn1-c1nccs1	0.697 (inactive)

Compound	OD600 absorbance
CNc1nc(C)nc(NN=Cc2ccccc2)n1	0.682 (inactive)
COc1cc(C(=O)ON=C2C=CC(=O)C=C2C)cc(OC)c1OC	0.685 (inactive)
CC(C)(C)C(COc1ccccc1[N+](=O)[O-])=NO	0.627 (inactive)
CCOC(=O)C1C2COc3cc(OC)ccc3C2N2C(=O)N(c3ccc(C(F)(F)F)cc3)C(=O)[C@@]12C (stereo partly specified)	0.696 (inactive) and 0.712 (inactive)
C[C@@]12C(=O)Nc3cc(Cl)ccc3C(=O)N1C1c3cc(Cl)ccc3OCC1C2c1ccccc1 (stereo partly specified)	0.696 (inactive)
CCOC(=O)C1C2COc3cc(OC)ccc3C2N2C(=O)CN(Cc3ccc(C)cc3)C(=O)[C@@]12C (stereo partly specified)	0.699 (inactive)
C=CCc1cc(C)ccc1OCCCn1ccnc1	0.666 (inactive)
O=C(CC=NOCc1ccc([N+](=O)[O-])cc1)Nc1ccc(Br)cc1	0.631 (inactive)
CCC1=C(OC(=O)N(CC)CC)N2C(=O)OC(=NCC(=O)OC)[C@]2(C)C2C1=CCC1C(=O)NC(=O)C12 (stereo partly specified)	0.617 (inactive)
CCc1ccc(-c2nn(-c3ccccc3C)cc2C(=O)N2CCN(C3CCS(=O)(=O)C3)CC2)cc1 (stereo unspecified)	0.66 (inactive)
c1ccc(Cc2ccc(OCCn3ccnc3)cc2)cc1	0.583 (inactive)
O=C(NN=Cc1cccn1-c1cccc(C(=O)O)c1)Nc1ccccc1	0.627 (inactive)
O=C(Nc1ccccc1C(=O)NN=Cc1ccncc1)c1ccccc1	0.706 (inactive)
Cc1cccc(NC(=O)c2ccc([N+](=O)[O-])o2)c1	0.475 (active)
CCOC1OC(C(=O)N2CCN(Cc3ccc4c(c3)OCO4)CC2)=CC(c2ccc(Br)cc2)C1CCCO (stereo unspecified)	0.677 (inactive) and 0.735 (inactive)
CC(C=NNC(=O)c1ccc2c(c1)OCO2)c1ccccc1 (stereo unspecified)	0.695 (inactive)
CCOC1OC(C(N)=O)=CC(c2ccccc2)C1CCCO (stereo unspecified)	0.702 (inactive) and 0.686 (inactive)
CCOC(=O)C1(CCOc2ccccc2)CCN(Cc2cc(OC)c(O)cc2Cl)CC1	0.602 (inactive)
Cc1cccc(NC(=S)Nc2ccc3cn[nH]c3c2)c1	0.655 (inactive)
CC(NC(=O)C(=O)NN=Cc1ccc(Cl)cc1)c1ccccc1 (stereo unspecified)	0.673 (inactive)
CC(C)(C)NC(=O)CCN(N=Cc1ccccc1F)C1=NS(=O)(=O)c2ccccc21	0.627 (inactive)
CC(C)CC(CSc1ccccc1)N1CCN(C)CCC1=O (stereo unspecified)	0.708 (inactive)
C=C[C@]1(C)CC(OC(=O)CSCCN(CC)CC)[C@]2(C)C(C)CC[C@]3(CCC(=O)C32)C(C)C1O (stereo partly specified)	0.499 (inactive) and 0.432 (active)

Compound	OD600 absorbance
COc1cc(C=NNC(=O)c2ccc(=O)[nH]n2)cc(OC)c1OC	0.774 (inactive)
S=c1[nH]nc(-c2ccncc2)n1N=Cc1cccc2ccccc12	0.739 (inactive)
CC(=NNc1nnc(C)c(=O)[nH]1)C(=O)O	0.72 (inactive)
COc1c(N2CCN(C(=S)Nc3ccccc3F)C(C)C2)c(F)cc2c(=O)c(C(=O)O)cn(C3CC3)c12 (stereo unspecified)	0.071 (active)
Cc1ccc(C)c(-c2cc(C(=O)NN=Cc3cccnc3)c3ccccc3n2)c1	0.67 (inactive)
CCc1n[nH]c(=S)n1N=Cc1c(O)ccc2ccccc12	0.677 (inactive)
Cc1ccc(NC(=O)C=NOCC(=O)NCc2ccccc2Cl)cc1	0.705 (inactive)
O=C(Nc1cc(Cl)cc(Cl)c1)C(NCCCO)c1ccccc1 (stereo unspecified)	0.697 (inactive)
CC(C)C[C@H](NC(=O)Nc1cccc(C(F)(F)F)c1)C(=O)O	0.689 (inactive)
CCCCNC(=O)c1cn(CC)c2cc(N3CCN(C(=O)c4ccco4)CC3)c(F)cc2c1=O	0.458 (active)
O=C(C=CNNC(=O)c1ccccc1)c1ccc(Br)cc1	0.66 (inactive)
O=C(CN1CCN(c2ccc(F)cc2)CC1)Nc1ccccc1	0.673 (inactive)
O=C(CNC(c1ccccc1)c1ccccc1)Nc1ccc(F)cc1	0.694 (inactive)
O=C(Nc1ccc(Br)cn1)c1ccc([N+](=O)[O-])o1	0.518 (inactive)
CS(=O)(=O)N(CC(=O)Nc1ccc(Cl)c(Cl)c1)C1CCCCC1	0.703 (inactive)
CC(=NNC(=O)c1ccncc1)c1cc2ccccc2o1	0.717 (inactive)
COc1ccc(C(=O)NN=C(c2ccccc2)c2ccccn2)cc1	0.68 (inactive)
CCOc1ccc(Br)cc1C(=O)NN=Cc1c[nH]c2ccccc12	0.686 (inactive)
O=C(NCC(F)(F)F)Nc1nnc(C(F)(F)F)s1	0.494 (active)
CC(=NNC(=O)c1c[nH]c2ccccc12)c1ccccn1	0.586 (inactive)
Cc1c(Cl)cccc1NC(=S)N(Cc1ccccc1)Cc1cccnc1	0.58 (active)
O=C(O)c1ccc(NN=Cc2ccc(-c3ccc(Cl)cc3Cl)o2)cc1	0.671 (inactive)
